Out of some 3,600 compounds screened, about 900 (25%) were called active. How the calls were made is not given here. A selection follows. Measured potencies and affinities stand elsewhere.
Each molecule was assayed against Protein Tat (Human immunodeficiency virus type 1 group M subtype B (isolate HXB2)) (UniProt P04608) (assay: HIV-1 Tat–TAR interaction blockers – biochemical, fluorescence polarization, FAM-labeled TAR RNA, counter-screen for Vif-APOBEC3G degradation inhibitor project, dose response (AID 1117361)). Conditions: Tat-TAR RNA binding; series mostly up to 100 µM; inhibition: at the top concentration.

Row | SMILES | outcome | inhibition
1 | Fc1ccc2[nH]c3c(N4CCc5ccccc5C4)ncnc3c2c1 | inactive | –
2 | CC1CCN(C(=O)C2c3ccccc3C(=O)N3CCc4ccccc4C23)CC1 (centres undefined) | inactive | –
3 | COc1ccc(-n2c(=O)[nH]cc(C(=O)N3CCc4ccccc43)c2=O)cc1 | inactive | –
4 | CCOc1ccc(C(=O)NC2CCN(S(=O)(=O)CC)CC2)cc1 | – | 5.41% (inactive)
5 | CNS(=O)(=O)c1cccc(C(=O)OCc2cc(Cl)cc3c2OCOC3)c1 | – | 4.09% (inactive)
6 | COCCn1c(SCC(=O)Nc2cc(C)on2)nc2cc(Cl)ccc2c1=O | – | 7.42% (inactive)
7 | CCN(CC)CCN=CC1=C(O)CNC1=O | – | 19.6% (inactive)
8 | CCOc1ccccc1N1C(=O)c2ccc(C(=O)Nc3cccnc3)cc2C1=O | inactive | –
9 | C[C@H](NC(=O)NCc1cccs1)C(=O)O | – | 14.4% (inactive)
10 | CCOC(=O)c1c(C)[nH]c(C)c1C(=O)COC(=O)c1cccc(S(=O)(=O)NC)c1 | – | 2.05% (inactive)
11 | COc1ccc(NC(=O)/C(C#N)=C/c2ccc(Sc3nncn3C)c([N+](=O)[O-])c2)cc1 | inactive | –
12 | COc1ccc(NC(=O)/C(C#N)=C/c2ccc(Br)o2)cc1 | inactive | –
13 | CCN(c1ccc(NC(=O)COC(=O)c2ccc([N+](=O)[O-])o2)cc1)C(C)C | inactive | –
14 | CCOC(CCNC(=O)c1cn(C)c(=O)c2c1c1ccccc1n2C)OCC | – | 9.02% (inactive)
15 | COc1ccccc1-n1c(SCC(=O)NCc2ccc3c(c2)OCO3)nc2cc([N+](=O)[O-])ccc21 | inactive | –
16 | Nc1cc(N)nc(SCc2cc([N+](=O)[O-])cc3c2OCOC3)n1 | – | 12.4% (inactive)
17 | COCCn1c(N)c(N(Cc2ccccc2)C(=O)C2CCCCC2)c(=O)[nH]c1=O | inactive | –
18 | Cc1ccc(S(=O)(=O)N2CCN(Cc3nc4sc(C)c(C)c4c(=O)[nH]3)CC2)cc1 | – | 9.46% (inactive)
19 | CCc1ccc(C(=O)Nc2ccc(S(=O)(=O)Nc3nc(C)cc(C)n3)cc2)o1 | – | 8.11% (inactive)
20 | O=C(NC12CC3CC(CC(C3)C1)C2)c1ccc(S(=O)(=O)N2CCOCC2)cc1 | inactive | –
21 | CCn1ncc(Br)c1C(=O)Nc1sc2c(c1C(N)=O)CCC2 | – | 14.2% (inactive)
22 | CCOC(=O)CNC(=O)Cn1cnc2c(nnn2-c2ccc(F)cc2)c1=O | – | 1.67% (inactive)
23 | Cc1nc2nc(COc3ccccc3)[nH]n2c(=O)c1Cc1ccccc1 | inactive | –
24 | O=c1cc2c(n[nH]1)CCCC2 | – | 7.43% (inactive)
25 | O=C(Nc1cccc(Cl)c1)C1=Cc2cc(Cl)ccc2OC1 | inactive | –
26 | Cc1ccc(NC(=O)/C=C\C(=O)O)c([N+](=O)[O-])c1 | inactive | –
27 | COc1ccc(NC(=O)/C=C/c2ccc(S(=O)(=O)N3CCOCC3)cc2)cc1 | inactive | –

Row | SMILES | outcome | inhibition
28 | Cc1nc(NC(=O)/C=C/c2ccccc2)sc1C(=O)Nc1ccccc1 | – | 4.73% (inactive)
29 | O=C(CSc1ncnc2ccccc12)Nc1cccc(S(=O)(=O)N2CCOCC2)c1 | – | 0.82% (inactive)
30 | CCN(CC)S(=O)(=O)c1cccc(NC(=O)/C=C/c2cccc([N+](=O)[O-])c2)c1 | – | 6.14% (inactive)
31 | Cc1sc2nc(SCC(=O)N3CCOCC3)[nH]c(=O)c2c1C | inactive | –
32 | Cc1cc(C)cc(C(=O)N2CCC(C(N)=O)CC2)c1 | – | 6.76% (inactive)
33 | O=C(CNS(=O)(=O)c1ccccc1)OCC(=O)c1ccc(OC(=O)c2ccccc2)cc1 | inactive | –
34 | O=C1CCc2cc(S(=O)(=O)NC(Cc3ccccc3)C(=O)NCC3CCCO3)ccc2N1 (centres undefined) | – | 7.43% (inactive)
35 | NC(=O)c1nsnc1-c1ccccc1O | inactive | –
36 | CC1C=CC=CC=CC=CC=CC=CC=CC(OC2OC(C)C(O)C(N)C2O)CC2OC(O)(CC(O)CC(O)C(O)CCC(O)CC(O)CC(=O)OC(C)C(C)C1O)CC(O)C2C(=O)O (centres undefined) | – | 25.1% (inactive)
37 | COc1ccc(S(=O)(=O)N(C)Cc2cccs2)cc1Br | – | 0.68% (inactive)
38 | O=C(OCn1nnc2ccccc2c1=O)C1=COCCO1 | – | 0.68% (inactive)
39 | CC(=O)Nc1ccc(N=Nc2ccccc2)cc1 | inactive | –
40 | O=C(NCCNC(=O)c1cc(OCC(F)(F)F)ccc1OCC(F)(F)F)Nc1cccc(C(F)(F)F)c1 | – | 2.73% (inactive)
41 | Cc1cc(-c2ccccc2)nc(Oc2ccc(C(C)(C)C)cc2)c1S(C)(=O)=O | – | 2.73% (inactive)
42 | CCc1nnc(NC(=O)CSc2nnc(Cc3ccccc3)n2-c2ccc(OC)cc2)s1 | inactive | –
43 | COc1ccc(CN2CCNC(=O)C2CC(=O)NC2CCCC2)cc1OC (centres undefined) | – | 11.7% (inactive)
44 | COc1ccc(C(=O)NC2CC3CCCC(C2)N3CC(C)C)cc1 (centres undefined) | – | 5.59% [at 50 µM] (inactive)
45 | C=C1Cn2c(nnc2-c2ccc(Cl)cc2)S1 | – | 3.38% (inactive)
46 | Cc1ccc(C)c(OCCC(=O)Nc2ccccc2C(=O)NC2CC2)c1 | inactive | –
47 | CCC1CCC2(CC1)NC(=O)N(CC(=O)Nc1ccc(OC)c(Cl)c1)C2=O (centres undefined) | – | 0.82% (inactive)
48 | Cc1ccc2c(Cl)cc(Cl)c(OCC(=O)NCc3ccco3)c2n1 | – | 2.03% (inactive)
49 | CC(C)(C)NC(=O)COC(=O)c1cc(S(=O)(=O)N2CCCCC2)ccc1N1CCOCC1 | – | 14.2% (inactive)
50 | CCOCCCNC(=O)c1ccccc1Br | inactive | –
51 | O=C1[C@@H]2CSCN2C(=O)CN1CCc1cccc(F)c1 | inactive | –
52 | COc1ccc(C(=O)Cn2c(=N)n(C)c3ccccc32)cc1 | inactive | –
53 | CCn1c(CNC(C)=O)nnc1SCC(=O)c1ccc(Br)cc1 | inactive | –
54 | CCN(c1ccccc1)S(=O)(=O)c1ccc(C(=O)NNC(=O)c2ccccc2F)cc1 | inactive | –

Source: PubChem BioAssay AID1117361 (Southern Research Institute, 2015)
